In the supplement of paper PMC11732987, “Enantioselective OTUD7B fragment discovery through chemoproteomics screening and high-throughput optimisation” (Communications Chemistry, 2025):

What was measured:
Experiment in all cases: log2 ratio of Biotin-Ahx-Ub-VS probe labelling (fragment/DMSO); higher = less target engagement (more negative = stronger competition), active = hit call of the paper (q ≤ 0.05, log2 ratio ≤ -1)
Conditions in all cases: compound concentration: 200 uM; treatment time: 3 h
[1] = molecular target: T1, USP19 (UniProt O94966)
T1 sequence (whole entry): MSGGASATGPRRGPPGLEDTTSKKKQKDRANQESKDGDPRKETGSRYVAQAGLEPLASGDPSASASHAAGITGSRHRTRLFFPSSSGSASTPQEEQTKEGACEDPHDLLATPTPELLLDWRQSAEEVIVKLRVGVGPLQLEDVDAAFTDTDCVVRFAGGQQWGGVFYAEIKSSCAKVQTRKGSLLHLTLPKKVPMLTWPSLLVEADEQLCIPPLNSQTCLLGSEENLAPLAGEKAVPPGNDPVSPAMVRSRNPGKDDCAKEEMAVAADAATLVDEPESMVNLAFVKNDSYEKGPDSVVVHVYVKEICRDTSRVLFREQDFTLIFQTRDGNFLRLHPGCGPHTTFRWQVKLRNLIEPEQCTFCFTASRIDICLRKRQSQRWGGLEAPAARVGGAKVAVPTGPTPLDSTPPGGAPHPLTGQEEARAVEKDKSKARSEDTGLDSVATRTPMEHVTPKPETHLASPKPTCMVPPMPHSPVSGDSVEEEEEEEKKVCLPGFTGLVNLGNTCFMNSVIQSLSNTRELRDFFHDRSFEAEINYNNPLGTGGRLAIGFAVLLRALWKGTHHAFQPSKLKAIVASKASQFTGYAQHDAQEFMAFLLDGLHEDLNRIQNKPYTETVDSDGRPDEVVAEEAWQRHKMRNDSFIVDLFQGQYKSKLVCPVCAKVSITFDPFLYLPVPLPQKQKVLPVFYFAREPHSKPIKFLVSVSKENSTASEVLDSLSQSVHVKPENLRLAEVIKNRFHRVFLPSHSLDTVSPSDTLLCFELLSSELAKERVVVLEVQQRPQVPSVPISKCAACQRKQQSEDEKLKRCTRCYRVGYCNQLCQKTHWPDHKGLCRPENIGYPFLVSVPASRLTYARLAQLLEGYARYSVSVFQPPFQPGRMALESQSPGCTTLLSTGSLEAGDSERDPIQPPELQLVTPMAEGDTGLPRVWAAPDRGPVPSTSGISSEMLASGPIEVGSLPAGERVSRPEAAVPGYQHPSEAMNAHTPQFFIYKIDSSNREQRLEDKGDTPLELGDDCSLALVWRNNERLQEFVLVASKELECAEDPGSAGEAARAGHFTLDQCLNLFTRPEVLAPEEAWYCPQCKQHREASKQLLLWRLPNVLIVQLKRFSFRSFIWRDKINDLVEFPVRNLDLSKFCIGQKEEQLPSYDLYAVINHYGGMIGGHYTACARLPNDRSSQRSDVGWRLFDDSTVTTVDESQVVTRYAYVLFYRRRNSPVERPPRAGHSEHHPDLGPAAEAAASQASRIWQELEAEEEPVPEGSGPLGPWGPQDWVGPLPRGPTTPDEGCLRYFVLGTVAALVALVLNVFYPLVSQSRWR
Summary of the method: (§1)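 HEK293T lysate (495 µg per sample, in Tris/CHAPS/IGEPAL buffer with protease inhibitors) was exposed in triplicate for 3 h to fragment at 200 µM or to vehicle, then to Biotin-Ahx-Ub-VS at 0.5 µM final for 1 h. Labelled DUBs were enriched on NeutrAvidin, digested with LysC and trypsin, and analysed by diaPASEF LC-MS/MS. Spectronaut label-free quantities were normalised to the global median, and values are average log2 ratios of fragment over vehicle from an unpaired t-test. Only proteins with ≥2 unique peptides were used.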

[2] = molecular target: T2, USP22 (UniProt Q9UPT9)
T2 sequence (whole entry): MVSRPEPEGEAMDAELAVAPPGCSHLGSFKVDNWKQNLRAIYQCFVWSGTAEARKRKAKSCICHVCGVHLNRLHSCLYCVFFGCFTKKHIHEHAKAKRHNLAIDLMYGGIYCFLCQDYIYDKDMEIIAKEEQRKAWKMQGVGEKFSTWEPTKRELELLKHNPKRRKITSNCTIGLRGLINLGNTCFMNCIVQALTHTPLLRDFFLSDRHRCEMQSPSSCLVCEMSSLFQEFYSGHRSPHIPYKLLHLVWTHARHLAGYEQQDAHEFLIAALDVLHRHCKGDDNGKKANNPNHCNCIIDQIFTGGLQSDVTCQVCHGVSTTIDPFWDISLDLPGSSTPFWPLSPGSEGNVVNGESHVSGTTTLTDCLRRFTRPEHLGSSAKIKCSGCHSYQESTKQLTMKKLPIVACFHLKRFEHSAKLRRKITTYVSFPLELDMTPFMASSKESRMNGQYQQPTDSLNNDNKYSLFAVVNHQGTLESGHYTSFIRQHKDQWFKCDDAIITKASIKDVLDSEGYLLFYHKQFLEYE
Summary of the method: as §1

[3] = molecular target: USP24 (UniProt Q9UPU5)
Summary of the method: as §1

[4] = molecular target: T3, USP25 (UniProt Q9UHP3)
T3 sequence (whole entry): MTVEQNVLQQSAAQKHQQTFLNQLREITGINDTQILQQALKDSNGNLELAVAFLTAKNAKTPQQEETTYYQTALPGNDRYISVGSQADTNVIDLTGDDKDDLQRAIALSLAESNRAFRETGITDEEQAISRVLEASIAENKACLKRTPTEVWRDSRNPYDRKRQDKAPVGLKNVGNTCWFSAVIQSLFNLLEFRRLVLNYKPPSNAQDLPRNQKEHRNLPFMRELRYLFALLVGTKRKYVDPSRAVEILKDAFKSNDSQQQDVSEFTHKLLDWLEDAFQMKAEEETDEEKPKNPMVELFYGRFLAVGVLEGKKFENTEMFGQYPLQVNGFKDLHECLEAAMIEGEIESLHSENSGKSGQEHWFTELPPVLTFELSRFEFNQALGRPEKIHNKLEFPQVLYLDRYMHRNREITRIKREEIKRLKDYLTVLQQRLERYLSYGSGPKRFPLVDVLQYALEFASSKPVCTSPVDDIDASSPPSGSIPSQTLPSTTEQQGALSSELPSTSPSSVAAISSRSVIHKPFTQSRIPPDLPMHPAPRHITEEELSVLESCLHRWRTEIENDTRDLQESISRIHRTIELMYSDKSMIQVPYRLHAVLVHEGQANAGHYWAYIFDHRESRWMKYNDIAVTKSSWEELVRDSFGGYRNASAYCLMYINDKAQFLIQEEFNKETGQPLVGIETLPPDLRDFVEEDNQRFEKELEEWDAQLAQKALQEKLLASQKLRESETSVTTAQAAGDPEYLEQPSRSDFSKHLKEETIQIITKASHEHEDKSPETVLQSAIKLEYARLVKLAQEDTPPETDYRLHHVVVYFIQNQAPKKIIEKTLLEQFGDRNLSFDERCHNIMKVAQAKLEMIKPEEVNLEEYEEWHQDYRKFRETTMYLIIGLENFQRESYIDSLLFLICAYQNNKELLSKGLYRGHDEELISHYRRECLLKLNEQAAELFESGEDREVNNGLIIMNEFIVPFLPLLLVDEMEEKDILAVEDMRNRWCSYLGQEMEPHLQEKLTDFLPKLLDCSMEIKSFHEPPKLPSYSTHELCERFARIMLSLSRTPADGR
Summary of the method: as §1

[5] = molecular target: T4, USP28 (UniProt Q96RU2)
T4 sequence (whole entry): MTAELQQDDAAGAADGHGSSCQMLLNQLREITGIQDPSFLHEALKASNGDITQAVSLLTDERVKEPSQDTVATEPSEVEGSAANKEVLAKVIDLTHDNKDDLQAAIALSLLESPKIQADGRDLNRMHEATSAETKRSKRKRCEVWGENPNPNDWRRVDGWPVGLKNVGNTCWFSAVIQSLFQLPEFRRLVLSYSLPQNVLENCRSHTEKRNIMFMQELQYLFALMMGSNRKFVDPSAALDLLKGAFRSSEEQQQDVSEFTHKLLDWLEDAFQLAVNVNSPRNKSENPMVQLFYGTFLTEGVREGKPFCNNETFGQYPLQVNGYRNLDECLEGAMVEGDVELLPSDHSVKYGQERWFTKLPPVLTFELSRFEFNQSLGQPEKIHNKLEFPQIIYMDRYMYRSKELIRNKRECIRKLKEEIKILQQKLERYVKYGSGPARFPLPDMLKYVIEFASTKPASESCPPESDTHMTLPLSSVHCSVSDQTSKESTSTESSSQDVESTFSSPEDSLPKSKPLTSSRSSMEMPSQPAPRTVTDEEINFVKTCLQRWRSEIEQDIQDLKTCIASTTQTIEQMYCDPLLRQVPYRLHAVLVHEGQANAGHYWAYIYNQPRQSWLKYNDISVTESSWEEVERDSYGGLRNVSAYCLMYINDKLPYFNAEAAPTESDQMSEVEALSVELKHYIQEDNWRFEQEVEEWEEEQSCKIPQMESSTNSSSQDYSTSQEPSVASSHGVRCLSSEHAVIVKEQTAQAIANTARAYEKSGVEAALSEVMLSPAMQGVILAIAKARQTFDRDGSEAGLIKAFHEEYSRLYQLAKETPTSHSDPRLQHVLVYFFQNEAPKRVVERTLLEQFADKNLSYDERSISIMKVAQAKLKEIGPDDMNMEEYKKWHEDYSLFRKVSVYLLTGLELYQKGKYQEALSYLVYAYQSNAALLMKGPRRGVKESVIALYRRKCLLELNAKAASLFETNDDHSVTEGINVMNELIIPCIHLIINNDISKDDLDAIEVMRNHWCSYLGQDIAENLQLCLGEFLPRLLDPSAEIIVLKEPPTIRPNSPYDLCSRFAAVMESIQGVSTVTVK
Summary of the method: as §1

Measured: log2 ratio of Biotin-Ahx-Ub-VS probe labelling

Sequence of USP24 (Q9UPU5 whole entry): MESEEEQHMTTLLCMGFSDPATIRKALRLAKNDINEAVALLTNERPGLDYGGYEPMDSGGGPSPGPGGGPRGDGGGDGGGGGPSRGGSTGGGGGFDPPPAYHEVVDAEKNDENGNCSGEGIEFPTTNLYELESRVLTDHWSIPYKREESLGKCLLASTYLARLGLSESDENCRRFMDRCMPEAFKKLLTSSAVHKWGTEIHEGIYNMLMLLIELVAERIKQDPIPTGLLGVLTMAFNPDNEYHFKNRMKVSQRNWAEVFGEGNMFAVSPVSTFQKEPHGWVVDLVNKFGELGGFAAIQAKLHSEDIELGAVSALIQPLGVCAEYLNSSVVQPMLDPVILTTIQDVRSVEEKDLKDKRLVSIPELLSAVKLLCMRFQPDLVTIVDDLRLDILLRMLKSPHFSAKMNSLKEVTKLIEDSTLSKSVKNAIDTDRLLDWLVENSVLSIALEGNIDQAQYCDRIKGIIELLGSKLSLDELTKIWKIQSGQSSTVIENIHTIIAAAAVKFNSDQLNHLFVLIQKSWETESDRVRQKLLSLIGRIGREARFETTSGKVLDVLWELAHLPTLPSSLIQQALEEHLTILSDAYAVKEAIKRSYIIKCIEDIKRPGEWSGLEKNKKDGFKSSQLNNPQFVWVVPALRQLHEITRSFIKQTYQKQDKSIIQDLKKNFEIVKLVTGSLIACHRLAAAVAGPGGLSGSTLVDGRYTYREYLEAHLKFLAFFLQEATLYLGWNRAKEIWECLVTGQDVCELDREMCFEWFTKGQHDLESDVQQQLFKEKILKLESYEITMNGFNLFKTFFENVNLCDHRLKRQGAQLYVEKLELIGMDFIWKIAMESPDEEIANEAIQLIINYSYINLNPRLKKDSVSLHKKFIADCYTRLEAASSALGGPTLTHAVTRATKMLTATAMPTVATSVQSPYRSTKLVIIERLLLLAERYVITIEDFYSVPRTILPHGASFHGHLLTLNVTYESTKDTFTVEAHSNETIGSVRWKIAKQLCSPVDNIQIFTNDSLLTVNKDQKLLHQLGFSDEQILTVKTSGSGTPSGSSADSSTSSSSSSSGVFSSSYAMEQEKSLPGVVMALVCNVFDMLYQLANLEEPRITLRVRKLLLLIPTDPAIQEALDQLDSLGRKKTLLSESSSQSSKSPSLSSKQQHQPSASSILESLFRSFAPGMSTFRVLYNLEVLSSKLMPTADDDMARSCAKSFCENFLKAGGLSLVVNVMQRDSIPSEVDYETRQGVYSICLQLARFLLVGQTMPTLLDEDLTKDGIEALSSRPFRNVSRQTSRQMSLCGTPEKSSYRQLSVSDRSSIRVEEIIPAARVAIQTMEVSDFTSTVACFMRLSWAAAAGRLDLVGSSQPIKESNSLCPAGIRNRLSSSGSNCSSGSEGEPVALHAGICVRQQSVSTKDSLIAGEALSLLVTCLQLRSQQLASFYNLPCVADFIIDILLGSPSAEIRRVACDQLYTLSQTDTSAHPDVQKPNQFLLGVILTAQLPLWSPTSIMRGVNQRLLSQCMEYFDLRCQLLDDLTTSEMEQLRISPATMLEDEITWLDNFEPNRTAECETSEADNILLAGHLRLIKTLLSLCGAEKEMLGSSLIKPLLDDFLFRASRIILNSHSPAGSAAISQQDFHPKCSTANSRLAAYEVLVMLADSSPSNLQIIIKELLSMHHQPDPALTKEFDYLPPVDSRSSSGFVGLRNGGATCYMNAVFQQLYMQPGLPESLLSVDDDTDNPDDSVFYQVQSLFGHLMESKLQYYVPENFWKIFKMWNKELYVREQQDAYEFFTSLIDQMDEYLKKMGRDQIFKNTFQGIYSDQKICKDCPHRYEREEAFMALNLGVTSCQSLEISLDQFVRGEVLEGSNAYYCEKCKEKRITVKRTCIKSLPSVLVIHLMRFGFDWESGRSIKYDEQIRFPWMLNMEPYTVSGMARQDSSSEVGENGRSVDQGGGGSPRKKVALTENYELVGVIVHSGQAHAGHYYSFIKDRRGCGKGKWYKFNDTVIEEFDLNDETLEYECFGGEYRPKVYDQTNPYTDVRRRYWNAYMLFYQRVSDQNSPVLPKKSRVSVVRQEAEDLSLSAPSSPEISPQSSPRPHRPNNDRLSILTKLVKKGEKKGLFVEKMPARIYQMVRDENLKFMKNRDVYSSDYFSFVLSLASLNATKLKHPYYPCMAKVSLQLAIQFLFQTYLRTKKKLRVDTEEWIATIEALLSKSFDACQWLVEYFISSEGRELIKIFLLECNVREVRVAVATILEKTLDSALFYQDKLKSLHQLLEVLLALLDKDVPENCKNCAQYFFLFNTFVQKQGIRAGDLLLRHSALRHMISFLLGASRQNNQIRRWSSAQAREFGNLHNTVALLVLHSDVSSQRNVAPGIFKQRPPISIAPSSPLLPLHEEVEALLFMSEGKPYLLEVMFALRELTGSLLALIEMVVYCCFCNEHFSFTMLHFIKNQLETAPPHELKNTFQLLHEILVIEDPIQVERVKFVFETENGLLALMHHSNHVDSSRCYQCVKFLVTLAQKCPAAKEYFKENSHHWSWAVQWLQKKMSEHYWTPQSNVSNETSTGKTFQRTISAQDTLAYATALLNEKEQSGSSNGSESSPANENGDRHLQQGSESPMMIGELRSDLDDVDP

Cl.O=C(CCl)NCc1cc2c(nc1O)CCCC2
inactive: [1] -0.0739 | [2] -0.0357 | [3] -0.254 | [4] -0.59 | [5] -0.576
